Screening data deposited in PubChem BioAssay by several laboratories.
Mtb bLac sens: beta-lactam sensitization of Mtb H37Rv; M. tuberculosis H37Rv growth with meropenem, percent inhibition; inhibition, % at 25 µM; actives 0.27% (n = 330,000); AID 434955; call rule not given here;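 also: growth measured after seven days incubation then overnight dye step; 0% = bacteria only wells and 100% = bacteria with antibiotic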
Mtb UGM inh: inhibitors of M. tuberculosis UDP-galactopyranose mutase. purified UGM, fluorescence polarization probe displacement. P9WIQ1. inhibition, % at 10 µM. actives 0.06% (n = 320,000). AID 504406; in the data active = inhibition above about 10%, passing the limit was not always enough
Target sequence (P9WIQ1 whole entry, looked up): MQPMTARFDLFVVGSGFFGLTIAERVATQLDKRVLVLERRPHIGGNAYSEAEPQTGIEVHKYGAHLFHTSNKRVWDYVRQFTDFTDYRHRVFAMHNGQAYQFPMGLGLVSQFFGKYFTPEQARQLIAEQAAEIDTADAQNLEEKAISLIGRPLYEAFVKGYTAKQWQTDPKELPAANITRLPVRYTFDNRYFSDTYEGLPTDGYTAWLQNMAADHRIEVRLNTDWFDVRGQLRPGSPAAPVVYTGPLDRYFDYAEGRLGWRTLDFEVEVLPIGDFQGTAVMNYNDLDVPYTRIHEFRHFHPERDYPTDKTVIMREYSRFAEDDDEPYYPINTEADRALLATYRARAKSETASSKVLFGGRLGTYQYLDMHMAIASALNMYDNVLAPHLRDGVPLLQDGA
Rv3671c protease: inhibitors of M. tuberculosis serine protease Rv3671c | P9WHR9 | inhibition, % at 5.96 µM | actives 0.048% (n = 320,000) | AID 2606; in the data active = inhibition above about 38%;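 also: extracellular domain of Rv3671c used as enzyme; 0% = enzyme with DMSO and 100% = no enzyme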
FadD28 FP inh: M. tuberculosis FadD28 bisubstrate binding inhibition; FadD28 bisubstrate probe binding, fluorescence polarization; AID 588549; inhibition, % at 12.5 µM; actives 0.22% (n = 360,000); in the data active = inhibition above about 8.5%, passing the limit was not always enough
Mtb FBA inh: inhibits M. tuberculosis FBA enzyme. purified M. tuberculosis FBA, fluorescence read-out. AID 588726. actives 2.3% (n = 360,000). inhibition, % at 1 µM; in the data active = inhibition above about 27%;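 also: 0% = vehicle and 100% = reference inhibitor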
GDH-TPI inh: GDH-TPI coupled enzyme inhibition counter-screen; GDH-TPI coupled enzyme counterscreen, NADH absorbance; inhibition, % at 4.8 µM; actives 1.2% (n = 360,000); in the data active = inhibition above about 30%;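 also: 0% = DMSO wells and 100% = wells lacking the enzyme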
Numbers without * were called inactive; ? = inconclusive; / = no result shown; + = active, no number; ! = not confirmed by another sample. The list is not random: actives were taken first. Their share in the collection is about 3.7%.

SMILES | Mtb bLac sens | Mtb UGM inh | Rv3671c protease | FadD28 FP inh | Mtb FBA inh | GDH-TPI inh
Cc1cnc(C)c(N2CCC(C(=O)NCc3ccco3)CC2)n1 | 0.8 | 1.3 | -2.2 | -0.3 | -3.3 | 17.4
CNc1cncc(-c2cccc(C(=O)NCCN(C)C)c2)n1 | / | / | / | -4.5 | 121.4* | 14.6
CNC(=S)N/N=C/c1c(C(=O)OC)cnn1-c1ccc(F)cc1F | 4.4 | 2.1 | -2.3 | -2.7 | -1.5 | 46.2*
CCCC1=NN2C(=N)/C(=C\c3ccc(SCc4ccco4)o3)C(=O)N=C2S1 | -0.9 | -1.9 | -41.0 | 14.1* | -5.4 | 8.8
CN1/C(=C/C(=O)C2CCC2)Sc2ccccc21 | 2.9 | 2.5 | -11.0 | -0.3 | 1.9 | 67.5*
c1ccc(-n2cnc3ccccc32)nc1 | -3.0 | -3.4 | -2.9 | -0.7 | -0.3 | 4.5
O=c1[nH]c(=O)n(CCC2=CCCCC2)c(O)c1C=NCc1cccnc1 | -2.2 | 1.5 | 2.5 | -0.5 | -1.5 | 3.5
CCOC(=O)c1cc(OC)c2cccc(CN3CCC(C)(C(=O)NCCOC)C3)c2c1 (configuration not stated) | / | / | / | -3.4 | 28.5* | 20.4
Cc1c(NC(=O)c2cc3c(s2)-c2ccccc2OC3)cccc1[N+](=O)[O-] | -2.9 | -2.9 | -7.0 | -0.3 | 0.0 | 35.8*
O=C(O)c1cc(-c2ccco2)nc2ccc(Br)cc12 | 32.1 | 1.8 | -5.1 | 29.2*! | -3.5 | 2.7
CC1(C2CC2)NC(=O)N(CC(=O)Nc2ccccc2-c2ccccc2)C1=O (configuration not stated) | 3.0 | -0.2 | 4.9 | -1.5 | 3.8 | 2.5
Cc1nc(NC(=O)c2ccc(Br)s2)sc1C(=O)N(C)C | -3.9 | 2.3 | -3.8 | -0.4 | 0.2 | 34.7*
CC1=CC(C)C(/C=N/n2cnnc2)C(C)C1 (configuration not stated) | -6.9 | 3.5 | -3.0 | -0.9 | 1.7 | -4.0
Cc1cc(C(=O)N/N=C/c2ccc[nH]2)n[nH]1 | 3.0 | -1.4 | 9.2 | -0.1 | -3.7 | 39.1*
CCOC(=O)c1cccc(S(=O)(=O)N(CCO)Cc2cc3cc(OC)c(OC)cc3[nH]c2=O)c1 | -2.5 | 0.3 | -4.1 | 0.0 | 0.8 | 27.4
c1ccc(OCCNc2ccn3nc(-c4cccs4)cc3n2)cc1 | / | / | / | -5.1 | 18.1 | 4.9
CCOC(=O)c1cc2ccc3ccccc3c2s1 | 92.2 | 2.9 | -3.0 | -0.7 | 4.5 | 3.5
CCOC(=O)c1ccc(N(CC(=O)NC2CCCCC2)C(=O)CNC(=O)c2ccco2)cc1 | 4.1 | -1.5 | -8.5 | / | 0.7 | -9.5
O=C1c2cccc3cccc(c23)C(=O)N1/N=C/c1ccc(O)cc1O | -1.3 | 1.4 | 9.6 | -2.8 | -6.4 | 46.5*
CCOC(=O)C1=CN(CC)CCC1=O | / | / | / | 0.2 | 2.2 | 3.1
O=C1NC(=O)N(CCc2ccc(F)cc2)C(=O)/C1=C/c1cccs1 | -7.3 | -1.6 | -18.8 | 0.0 | 3.7 | 2.5
Cc1cc(C(=O)N/N=C/c2sccc2C)no1 | -3.4 | 1.0 | -0.6 | -0.6 | 1.6 | 15.8
COc1ccccc1C(=O)NCCC(=O)Nc1ccc(S(=O)(=O)N2CC(C)CC(C)C2)cc1 (configuration not stated) | 3.0 | -0.9 | -35.4 | -1.1 | 2.5 | 10.0
CN(Cc1ccco1)S(=O)(=O)c1nnc(NC(=O)c2ccc(F)cc2)s1 | 20.3 | 0.8 | -6.0 | 0.2 | 8.6 | 37.9*
Nc1c(S(=O)(=O)c2cccs2)c2nc3ccccc3nc2n1CC1CCCO1 (configuration not stated) | ? | 2.5 | -2.1 | 0.1 | 170.0* | 22.9
SMILES | Mtb bLac sens | Mtb UGM inh | Rv3671c protease | FadD28 FP inh | Mtb FBA inh | GDH-TPI inh
CCOC(=O)c1sc(NC(=O)/C=C/c2ccccc2)nc1C | -5.1 | 0.0 | 7.4 | 0.5 | 0.9 | 0.8
CCOC1=C/C(=C/c2c(N)n3nc(-c4ccccc4)sc3nc2=O)C=CC1=O | / | / | / | 15.7* | -0.1 | 20.8
O=C(O)c1cc(N/N=C/c2c(O)ccc3ccccc23)ccc1Cl | 6.5 | 0.7 | -1.1 | 20.3* | 1.7 | 6.9
CC(=O)c1ccc(N2CCN(C(=O)C3(S(=O)(=O)c4ccc(Cl)cc4)CC3)CC2)cc1 | 21.2 | -1.3 | 3.2 | -2.5 | 2.9 | 34.0*
CCOC(=O)c1c(-c2ccc(OC)cc2)oc2ccc(OCC(N)=O)cc12 | 4.5 | 0.3 | -6.0 | -0.7 | + | -1.7
CCOc1ccc(OCC)c(NC(=O)CN2CCN(CC(=O)NC(C)C)CC2)c1 | -11.9 | 0.9 | 3.4 | 0.5 | -0.1 | 4.5
Cc1ccc2oc(=O)cc(CN3CC(C)OC(C)C3)c2c1 (configuration not stated) | 4.0 | -0.5 | -2.1 | -0.3 | -2.4 | 10.3
COCCCN1C(=O)C(CC(=O)NCCCCc2ccccc2)CC(C(=O)N2CCOCC2)=C1C (configuration not stated) | / | / | / | -3.3 | 0.1 | 1.4
COC(=O)Cc1c(C)c2ccc(OCC(=O)c3ccc(OC)c(OC)c3)cc2oc1=O | -0.4 | -1.7 | -17.3 | / | / | /
N#Cc1nc(-c2cccs2)oc1NCc1ccccc1 | 55.8 | -4.2 | -0.7 | -1.1 | + | 22.2
O=C(/C(=C/c1ccc(Cl)cc1)c1nc2ccccc2[nH]1)c1cccs1 | ? | 2.4 | -55.0 | -1.2 | -0.9 | 31.7*
CC(C)C(C(=O)O)N1C(=O)/C(=C/C=C/c2ccco2)SC1=S (configuration not stated) | -0.3 | -4.1 | 12.1 | 47.2* | -3.1 | 12.3
N#C/C(=C(/O)c1cccs1)c1nc2ccccc2[nH]1 | ? | 2.5 | 8.8 | 0.4 | 14.0 | 39.1*
O=C(N/N=C/c1ccccc1[N+](=O)[O-])C(=O)N1CCCC1 | -0.7 | -2.6 | -3.2 | -1.4 | -0.3 | -0.9
COc1ccccc1/C=N/NC1=NCCCCC1 | -1.6 | 0.4 | -5.5 | -4.1 | -2.2 | 18.4
Cc1cccn2c(=O)c(/C=C(\C#N)C(N)=O)c(N3CCN(Cc4ccc5c(c4)OCO5)CC3)nc12 | 8.8 | -0.4 | 8.6 | -5.9 | 33.3* | 15.5
CC(=O)NNC(=O)c1sc(=S)n(C)c1C | 31.9 | 2.5 | -2.4 | -4.0 | -4.2 | 33.3*
CN(C)c1ccc(C2/C(=C(/O)c3ccccc3)C(=O)C(=O)N2CCCC(=O)O)cc1 (configuration not stated) | -5.2 | -0.8 | 3.1 | -0.8 | -2.1 | 30.9*
CCc1cc(C(=O)N/N=C/c2c(C)[nH]c3ccccc23)cs1 | 1.2 | 2.6 | 11.2 | 0.9 | 3.6 | 31.8*
CCOC(=O)CCCCCC(=O)Nc1ccc2c(c1)C(=O)N([C@H](C)CO)C[C@H](C)[C@H](CN(C)C(=O)C1CCCCC1)OCCCC[C@@H](C)O2 | / | / | / | -0.8 | 2.4 | -8.5
CCC(CC)COC(=O)C1=C(C)NC(=O)NC1c1ccc(N(C)C)cc1 (configuration not stated) | 1.1 | -0.8 | 4.8 | 0.3 | 183.8* | -2.2
